Reference: ChEMBL document CHEMBL3988442, “University of Dundee, Small-Polar-MMV Screening Library” (2021)
The whole screen tested about 48,000 compounds, of which about 13,000 (27%) showed an effect of 50% or more. This is one part of the list.

test system: Wolbachia pipientis; experiment: Anti-Wolbachia Cell-Based Screen; type: functional; parameters: scale not given: in the data most compounds retested in dose-response had high values; conditions: 5 µM

| SMILES | Percent Effect [%] |
| --- | --- |
| COc1ccccc1OCC(=O)NS(=O)(=O)c1ccc(Cl)s1 | 123.5 |
| COCC(=O)N1CC[C@@H]2CN(Cc3cccc(Cl)c3)S(=O)(=O)[C@@H]2CC1 | -12.94 |
| COC(C)(C)C(=O)N1CCC(c2cc(CN(C)C)n(C)n2)CC1.Cl | 119.7 |
| CC(C)c1ccc(C(=O)N2CCOCC2CC(=O)c2ccco2)cn1 (stereo not given) | 178.1 |
| COc1cccc(-c2noc3c2CN(c2nc(C)ncc2C)CC3)c1 | -35.21 |
| COCCc1ncc(-c2c(C#N)c(N)nc3c2CCc2[nH]ccc2-3)cn1 | -13.87 |
| Cc1nonc1CN1CC[C@@](O)(C2CCC2)[C@H](C)C1 | 2.704 |
| CCn1nc(C)c(CCNC(=O)C2CCCN(C(=O)N(C)C)C2)c1C (stereo not given) | -3.526 |
| O=C(O)C(F)(F)F.O=C(O)C(F)(F)F.c1cc(CN2CCCC3(COCCN(Cc4c[nH]nn4)C3)C2)cs1 (stereo not given) | -3.228 |
| CCOCc1ccccc1NC(=O)NC1CCN(c2ccccc2)C1 (stereo not given) | 9.486 |
| Cc1nc(-c2ccc(Cl)cc2)n(CC(=O)NC(C)C)c(=O)c1CCO | 129.7 |
| COCc1cc(CN(C)C(C(=O)O)c2cc(C)c(OC)c(C)c2)n[nH]1 (stereo not given) | 0.7136 |
| Cc1nc(CN2CCN(C)C(=O)C23CCN(C(C)C)CC3)cs1.O=C(O)C(F)(F)F | 114.4 |
| CN(C)c1ccc(CNC2=NCCCN2)cc1.I | 13.13 |
| NC(=O)C1CCCN1Cc1ccccc1NC(=O)Cc1cccs1 (stereo not given) | -13.98 |
| Cc1nc(CC(=O)N2CCc3nc(-c4cnccn4)nc(O)c3C2)cs1 | 88.77 |
| CCn1ccnc1CN(C)C(C(=O)O)c1ccc(C(C)(C)C#N)cc1 (stereo not given) | -18.43 |
| O=c1ccc2c([nH]1)CCC(NCc1ccncc1)C2 (stereo not given) | 106.2 |
| CC[C@@H]1N(Cc2ccoc2)CCC[C@]12CCC(=O)N2CCOC.O=C(O)C(F)(F)F | 119.5 |
| Cc1cc(=O)[nH]c(=O)n1Cc1ccccc1 | -6.606 |
| CC(C)(C)c1nc(CN2CCCC2Cn2cncn2)no1 (stereo not given) | 86.44 |
| CCCc1nc(C(=O)NCCN2CCC(c3ccccc3C)C2)cs1 (stereo not given) | -11.15 |
| COCCN(C)C[C@H]1CC[C@@H](Cc2ccc3c(cnn3C)c2)O1 | -8.226 |
| CN(C(=O)c1ccncc1)c1ccccc1S(C)(=O)=O | 8.968 |
| Cc1ncc(CC(=O)N2CCCC(COc3ccc(F)cc3)C2)c(=O)[nH]1 (stereo not given) | 33.2 |

| SMILES | Percent Effect [%] |
| --- | --- |
| Cc1ccc(C)c(CC(=O)NC2CCC(N3C(=O)CCC3=O)CC2)c1 (stereo not given) | 6.752 |
| COc1ccc(CNC(=O)c2ccc(=O)n(C)c2)cc1C | -12.06 |
| CC(=O)N1CCN(c2nc(C(F)(F)F)nc3sc(C)c(C)c23)CC1 | 10.88 |
| CC(C)(C)C(O)CN1CCN(Cc2ccc(C#N)cc2)CC1 (stereo not given) | 1.533 |
| O=c1ccc(-n2ccnc2)nn1CCNS(=O)(=O)c1ccc(Cl)s1 | 9.208 |
| CC(=O)N1CCC2(CC1)CN(C(=O)[C@@H]1CSCN1)c1ccc(Cl)cc12.O=C(O)C(F)(F)F | 102.4 |
| Cc1nn(C)c(C)c1S(=O)(=O)N(C)Cc1nn(C)c(Cl)c1Cl | -26.42 |
| CCCNC(=O)C1(Cc2cc(-c3ccccc3)no2)CCN(C(C)=O)C1 (stereo not given) | 76.91 |
| N#Cc1ccccc1C(=O)N1C[C@H]2CC[C@@H]1CN(Cc1ccccc1)C2 | 1.705 |
| Cc1nnc(NCc2cccc(OCc3ccccn3)c2)c(C#N)c1C | 115.9 |
| Cc1noc(C2CCCN(C(=O)c3cc(Cl)cn3C)C2)n1 (stereo not given) | -4.017 |
| Cc1noc(C(C)N2CCN(Cc3noc(C4CC4)n3)CC2)n1 (stereo not given) | 1.427 |
| CS(=O)(=O)N1Cc2nc(C(=O)NCc3ccccc3)oc2C1 | 1.051 |
| CC(C)CNC(=O)c1cn(C(C)C)cc2c(=O)[nH]nc1-2 | 135.5 |
| CC1CN=C(N2CCN(C(=O)Nc3nc(-c4ccccc4)ns3)CC2)S1 (stereo not given) | -2.569 |
| COc1cccc(COC(C)C(=O)NCc2nnc3n2CCC3)c1 (stereo not given) | 0.6682 |
| COc1ccc(Cn2nc(C(N)=O)ccc2=O)c(Cl)c1 | 8.088 |
| Cc1ccoc1C(=O)N1CCO[C@H]2[C@H](OCCN(C)C)CC[C@@H]21.O=C(O)C(F)(F)F | -19.8 |
| Cn1cc(CN2CCOC3(CCCN(c4cccc(F)c4)C3)C2)cn1.O=C(O)C(F)(F)F.O=C(O)C(F)(F)F (stereo not given) | -4.147 |
| CC1(C)OC(=O)N(CCOc2ccc(F)cc2)C1=O | 112.1 |
| Cc1cc(C(C)NCCN2CCC(N(C)C)CC2)c(C)s1 (stereo not given) | -5.987 |
| CCn1nc(CC(C)C)cc1C(=O)NCCCOC | -13.1 |
| CC(C)NC(=O)CCNC(=O)Nc1cccc(-c2nccn2C)c1 | -18.82 |
| CC(NC1(CNS(C)(=O)=O)CCOCC1)c1ccccc1 (stereo not given) | 3.887 |
| Cn1cnn(Cc2ccccc2F)c1=O | -4.03 |

| SMILES | Percent Effect [%] |
| --- | --- |
| CC(O)C1CCN(Cc2cnc3c(-c4ccccc4)cnn3c2)CC1 (stereo not given) | 2.9 |
| COCCN1CCN(C(C)C(=O)Nc2ccnn2C(C)C)CC1 (stereo not given) | -8.101 |
| CN1CCN(C(=O)NC2CCCC2)Cc2cccnc21.O=C(O)C(F)(F)F | -7.276 |
| Cc1ccc(C(=O)N2CCSCC2)cc1N1CCNC1=O | -1.525 |
| CN(C)C(=O)NC[C@@H]1OC[C@H]2CN(Cc3cccc(F)c3)CC[C@H]21.O=C(O)C(F)(F)F | -1.144 |
| COc1cccc(C(=O)NS(=O)(=O)c2cccc(C#N)c2)c1 | 105.7 |
| Cc1ccc(-c2cc(CNc3ncnc4c3CCNCC4)no2)cc1 | 96.68 |
| COCCN1CCN(Cc2cccc(C(N)=O)c2)CC1C (stereo not given) | 5.406 |
| Nc1nc(SCc2ccc3c(c2)OCO3)ns1 | 92.69 |
| CC(C)(C)OC(=O)NCC(=O)NCc1ccc(Cl)s1 | 16.63 |
| N#Cc1ccc(Oc2cc(F)c(CN3CCCC3)c(F)c2)nc1 | 28.32 |
| Cc1ccc(-c2nnc(CNC(=O)c3cccnc3)o2)cn1 | 101.6 |
| CC(C)OCCCNC(=O)CS(=O)(=O)Cc1ccc(C(C)(C)C)cc1 | 103.7 |
| CCN(Cc1nc2c(cnn2C)c(=O)[nH]1)c1cc(C)ccc1C | -12.64 |
| CC(c1nc(C2CC2)no1)N1CCN(CCN2CCCC2=O)CC1 (stereo not given) | 130.5 |
| Cc1ccc(N2CCCC(NCc3ccc(-n4ccnc4)cc3)C2)nn1 (stereo not given) | 9.457 |
| O=C(NCC1CCOCC1)[C@@H]1CC[C@@H]2[C@@H](CCN2Cc2ccncc2)O1.O=C(O)C(F)(F)F.O=C(O)C(F)(F)F | 108.2 |
| COc1ccc(-c2nc(CN3CC(n4cc(C)cn4)C3)no2)cc1 | 7.343 |
| COC(=O)c1cc(NS(=O)(=O)c2cn(C)cn2)c(F)cc1F | -3.496 |
| O=C(c1ccsc1)N1CCC2(CC1)CCN(S(=O)(=O)C1CC1)CC2 | 99.84 |
| CCC(NCc1nccn1C)c1nc(C(F)(F)F)cs1 (stereo not given) | 20.15 |
| CC(C)Cc1cc(NC(=O)c2ccccc2F)n(C)n1 | 99.33 |
| CSCCc1ccc(NC(=O)NC(C)Cn2cncn2)cc1 (stereo not given) | -13.08 |
| O=C(O)C(=O)O.c1csc(-c2noc(C3CN(Cc4ccc5c(c4)CCO5)C3)n2)c1 | 26.44 |
| O=C(NCC1(c2cccc(F)c2)CC1)N1CCC2(CCOC2)C1 (stereo not given) | -9.611 |

| SMILES | Percent Effect [%] |
| --- | --- |
| Cc1cc(NC(=O)N2CCN(C)CC2C)n(C)n1 (stereo not given) | -19.14 |
| COc1ccc(-n2ccc(C(=O)N(C)C(C)C3(C)CC3)n2)cc1 (stereo not given) | 114.7 |
| CCOC(=O)c1nnc2ccccc2c1N1CCOC(C)(C)C1 | 7.014 |
| COC(=O)N1CCN(C(=O)c2ccc(C)c(N3CCNC3=O)c2)CC1 | -15.45 |
| COCc1nc2cc(NCc3ccncc3)ccc2o1 | 5.074 |
| Cn1cc(CNc2ccc(F)c(N3CCCS3(=O)=O)c2)cn1 | -4.512 |
| Cc1cnn(CCNCc2c(C)nn(-c3ccccc3)c2C)c1 | 2.27 |
| COc1ccc(CN2C[C@@H](F)[C@@H](OCc3nc4cnccc4[nH]3)C2)cn1 | -7.55 |
| Cc1cnn(CC2CN(Cc3nc(N)c4ccccc4n3)CCO2)c1 (stereo not given) | 9.564 |
| CC(NCc1ccc(-c2ccc(F)cc2)o1)c1nnc2n1CCC2 (stereo not given) | 11.28 |
| NCc1cn(-c2ccccc2C(=O)NCc2cccc(Cl)c2)cn1 | -5.254 |
| CN(Cc1ccc(OC(F)F)cc1)C(=O)CS(=O)(=O)c1ccc(Cl)cc1 | -2.734 |
| CN(C)C1CCCN(C(=O)NCCC(C)(C)C)C1 (stereo not given) | -10.25 |
| COCCN1CCO[C@@H]2CN(Cc3sccc3C)C[C@@H]2C1.O=C(O)C(F)(F)F.O=C(O)C(F)(F)F | -3.44 |
| CC(C)N1CC(C(=O)NCCOc2ccc3c(c2)OCO3)CC1=O (stereo not given) | 7.499 |
| CCn1c2c(ccc1=O)CC(NCc1cnn(C)c1)CC2 (stereo not given) | 111.7 |
| CCC1=N[C@@]2(CC[C@@H]3CN(Cc4ccccc4C)C[C@@H]32)C(=O)N1C.O=C(O)C(F)(F)F | 114.6 |
| COc1ccc(-c2n[nH]cc2CN2CCSCC2)c(OC)c1 | 5.008 |
| Cc1ccc(-c2nc(CC(=O)NCC3CCCOC3)cs2)o1 (stereo not given) | 16.72 |
| Cc1nc(C)n(C2CCCN(C(=O)c3sccc3C3CC3)C2)n1 (stereo not given) | -8.521 |
| O=C([C@@H]1CCO[C@@H]2CCN(CC3CC3)C[C@H]21)N1CCCC1 | -26.98 |
| CCn1c(CN(C)C)nnc1C1CCN(c2ccnc(C)c2)CC1 | -12.28 |
| Cc1ncsc1C(=O)N(C)Cc1ccc(Br)o1 | 23.63 |
| CCOC1CC2(CCN(Cc3nccn3C)CC2)C1.O=C(O)C(F)(F)F | 2.92 |
| CC1(C)CN(C(=O)CC2CCS(=O)(=O)CC2)C[C@]1(C)O | 8.618 |
